Screens from PubChem BioAssay.
Only some compounds are listed: those with a hit (about 1.6% of all), similar ones and a draw of the others.
KCNQ2 enhance: enhances the rat KCNQ2 potassium channel; CHO-K1 KCNQ2, FluxOR thallium flux fluorescence; stronger effect = higher value; 310,000 compounds, 0.54% hits; AID 2239; B-score at 10 µM; O88943;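 active means fluorescence ratio B-score at least 3 SD of library B-scores, with initial fluorescence B-score within 3 of them, cut at about 5.3 in these data; same plate scores as AID 2156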;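 further: B-score of peak minus minimum over baseline fluorescence ratio after K+ and Tl+ stimulus; positive B-score means potentiation of KCNQ2 with more thallium influx and brighter signal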
KCNQ2 block: KCNQ2 (rat) channel inhibition. O88943. CHO-K1 KCNQ2, FluxOR thallium flux, 20 min; stronger effect = lower value. B-score at 10 µM. 310,000 compounds, 1.1% hits. AID 2156;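 active means fluorescence ratio B-score at most minus 3 library SDs, with starting brightness B-score within 2 library SDs, cut at about -5.5 in these data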
* hit, by the source's call; i = inactive; / = no result given.

SMILES	KCNQ2 enhance	KCNQ2 block
c1ccc2[nH]c(CCNC3CCCCC3)nc2c1	/	i
CCc1c(C)nc(N)nc1N1N=C1SCC(=O)OC	9.6*	i
CC[C@@H](CO)C1CC2NC3CC4(c5ccccc5N(C)[C@@H]24)C(O)C31 (some centres not stated)	/	i
CN(C)c1cccc2c(C#N)ccc(N(C)C)c12	0.1	i
CCOP(=O)(OCC)c1cc(CC)ccc1O	/	i
COc1cc(/C=C/[N+](=O)[O-])ccc1OC(=O)c1cccnc1	/	i
COc1ccc(C(O)P(=O)(OC(C)C)OC(C)C)cc1 (configuration not stated)	0.08	i
CCOC(=O)c1ccccc1C(=O)OCC	0.49	i
C[C@H]1CC[C@H]2NCCN[C@H]2C1	/	i
CC(=O)Nc1ccccc1C(=O)OCc1cccc(F)c1	/	i
Cc1cccc(C(=O)NC(Oc2ccccc2)C(Cl)(Cl)Cl)c1 (configuration not stated)	-5.7	-5.7*
Cc1cc(O)c2c(c1)OC(C)(C)C1=C2CC(C)CC1 (configuration not stated)	-7.3	-7.3*
Cc1ccc(C(=O)N[C@@H](C)CN2C3=NC[C@H](Cc4ccccc4)N3C[C@H]2Cc2ccc(O)cc2)cc1Br	/	i
C[n+]1c(-c2ccccc2)cc(CCCCc2cc(-c3ccccc3)[n+](C)c(-c3ccccc3)c2)cc1-c1ccccc1	/	i
CCc1nc2ccc(Br)cc2c(=O)n1-c1ccccc1C(F)(F)F	/	i
Cc1ccc(S(=O)(=O)N(C)C/N=C(\N)N[N+](=O)[O-])cc1	0.1	i
O=P(O)(Oc1ccccc1)OC(c1ccccc1)C(F)(F)F (configuration not stated)	0.26	i
Clc1ccc(CSC(Cn2ccnc2)c2ccc(Cl)cc2Cl)cc1 (configuration not stated)	/	i
COC(=O)[C@@H](N)CCCN=C(N)N[N+](=O)[O-]	-6.4	-6.4*
Cc1nc2ccccc2c(=O)n1-c1ccccc1[N+](=O)[O-]	1.1	i
CC(=O)Nc1ccccc1C(=O)OCc1ccc(C(=O)c2ccccc2)cc1	-6.5	-6.5*
Cc1ccc(-n2c(/C=C/c3ccc4c(c3)OCO4)nc3ccccc3c2=O)cc1	-5.7	-5.7*
CCCN1CCc2cccc3c2[C@H]1Cc1ccc(O)c(O)c1-3	-6	-6*
O=C(CN1CCCC1)Nc1ccc(Cl)cc1C(=O)c1ccccc1	1.1	i
CC(Cc1ccccc1)/[N+]([O-])=C\c1ccc(C(F)(F)F)cc1 (configuration not stated)	0.25	i
SMILES	KCNQ2 enhance	KCNQ2 block
O=C(Cn1ncc2c3ccccc3n(Cc3ccc(F)cc3)c2c1=O)N1CCC2(CC1)OCCO2	19*	i
O=[N+]([O-])c1cccc2c([As](=O)(O)O)cccc12	/	i
O=C(CNC(=O)c1ccccc1Cl)Nc1ccc(Br)cc1C(=O)c1ccccc1	0.06	i
CC(=O)c1ccc(OCC(=O)N2CCCC(N(C)Cc3ccccc3)C2)cc1 (configuration not stated)	1.6	i
CN1C(=O)C(=Cc2coc3ccccc3c2=O)C(=O)N(C)C1=O	/	i
CCOC(=O)C1(c2ccccc2)CCN(CCC(C#N)(c2ccccc2)c2ccccc2)CC1	-6.8	-6.8*
CSc1ccc(CN2CCN(Cc3ccccc3Cl)CC2)cc1	-6.6	-6.6*
O=C1C2CCCN2C(c2cccnc2)N1c1nccs1 (configuration not stated)	/	i
COC(=O)C1=C(c2ccccc2)C[C@@H]2CC[C@H]1N2C(=O)NCc1cccc2ccccc12	/	i
O=C1NC(=O)C(=Cc2coc3ccc(O)cc3c2=O)C(=O)N1	-5.8	-5.8*
Oc1cc(Cl)ccc1Oc1ccc(Cl)cc1Cl	/	i
COc1cc2c(cc1/C=C/[N+](=O)[O-])OCO2	-7.8	-7.8*
O=C(CCN1CCCCC1)Nc1ccc(Cl)cc1C(=O)c1ccccc1	-5.6	-5.6*
N=c1sccn1Cc1ccc(Cl)cc1Cl	1.7	i
COc1ccc(OP(=O)(Nc2ccccc2)Nc2ccccc2)cc1	/	i
COc1ccc(OC)c(N2Cc3ccccc3C2=N)c1	1.3	i
O=C1NC(=O)N(c2ccccc2)C(=O)/C1=C/c1coc2ccc(O)cc2c1=O	-7.1	-7.1*
Cc1nc2ccccc2c(=O)n1-c1ccc(Br)cc1[N+](=O)[O-]	7.4*	i
COc1cccc(CNC(=O)CCC(=O)N2C[C@H]3C[C@H](C2)c2cccc(=O)n2C3)c1OC	1.1	i
CN(C)c1ccc2c(c1)N=C(c1ccco1)OP2(=S)N1CCOCC1 (configuration not stated)	/	i
CCCc1nc2ccc(Br)cc2c(=O)n1-c1ccc([N+](=O)[O-])c(C(F)(F)F)c1	-6	-6*
CC(C)(C#CC(=O)O)OOC(c1ccccc1)(c1ccccc1)c1ccccc1	-11	-11*
O=C(c1ccco1)C12CN3CN(CN(C3)C1)C2	0.85	i
O=S(=O)(NC1CCCCC1)OCC(Cl)(Cl)Cl	0.18	i
